# Assay results taken from PubChem BioAssay (NCATS).
# Inconclusive results are not listed. Entries that show only a call come without a potency. Active and inactive are the calls of the source. Calls come from the whole dose curve; as a rule, active = well fitted cell-killing curve with a large enough effect; inconclusive = small, poorly fitted or top-dose-only effect, or effect the other way; inactive = no such curve, though single readings can be large or run the other way.
# Assay: Quantitative highthroughput screen to assess conditional lethalithy of SEM cells grown in RPMI1640 with dialyzed fetal bovine serum (RPMI+ds) (AID 1963884); note: nearly all actives have a fitted effect of over 35% in size
# Settings: SEM B-ALL cells, RPMI+dialyzed FBS, CellTiter-Glo viability, 48 h; series mostly up to 45.8 µM
# Source text: Assay Provider: Jason Cantor Ph.D.
# Department of Biochemistry
# University of Wisconsin-Madison, Madison, WI, USA
# Chemical screening studies have identified drug sensitivities across hundreds of cancer cell lines but most putative therapeutics fail to translate. Discovery and development of drug candidates in models that more accurately reflect nutrient levels in human blood is a major challenge. Here we performed high-throughput screens in conventional versus Human Plasma-Like Medium (HPLM) to identify compounds that were "missed" when screening using the artificial culture condition. Sets of conditional anticancer compounds spanned phases of clinical development and included non-oncology drugs were assessed. […] We also traced conditional phenotypes for several chemotherapeutics to availability of HPLM-specific metabolites and confirmed others for compounds whose reported targets are encoded by nonessential genes. Our findings establish generalizable strategies for exploiting conditional lethality in HPLM to reveal therapeutic candidates and mechanisms of action in cancer cells.
# Described herein are the results of each viability screens against three cell lines: NOMO1 (an acute myeloid leukemia cell line); P12-Ichikawa (a T-cell acute lymphoblastic leukemia); and SEM (a B-cell ALL). Each assay was screened using 3 different cell culture media: homemade human plasma-Like medium with 10% dialyzed fetal bovine serum (HPLM+ds); RPMI1640 with 10% untreated FBS and 5mM glucose (RPMI+s); and RPMI1640 with 10% dialyzed fetal bovine serum and 5 mM glucose (RPMI+ds).
# PROTOCOL TABLE (as described by Inglese J, Shamu CE and Guy RK. 2007)
# SEQUENCE No. (e.g., 1, 2, 3, etc.); […] (e.g., Cells, Incubation, Reagent, etc.); VALUE and DESCRIPTION.
# 1; Cells; 5 uL; white, solid bottom 1536-well Greiner assay plate.
# 2; Compounds; 23 nL; Kalypsis pin tool (Wako USA) equipped with a 1536-well pin head to transfer to the assay plates.
# 3; Incubation; 48 hours; 37C incubation.
# 4; Reagent; 3 uL; CellTiter Glo (Promega).
# 5; Incubation; 5 min, room temperature
# 6; Detection; Luminescence, Viewlux PerkinElmer.
# NOTES (numbers refer to Sequence numbers above)
# 1. Briefly, 5 ul of cell reagent was dispensed using a Multidrop Combi Dispenser. The NOMO1 and SEM cells were plated at 500 cells/well and the P12-Ichikawa line at 1000 cells/well.
# 2. After seeding the cells, 23 nL of MIPE 4.1 library compounds (in DMSO) were added to each plate using a Kalypsys 1536 Pintool dispenser. Bortezomib at final concentration of […] and DMSO were added to each plate as positive and negative controls respectively. For each screen, MIPE 4.1 compounds were added over an eleven-point concentration range […] in 3-fold dilutions.
# 3. Each plate was covered with a stainless steel gasketed lid to prevent evaporation and incubated for 48 hour at 37C, 95% relative humidity, and 5% CO2.
# 4-5. Three microliter CellTilter-GloTM luminescent substrate mix (Promega) reagent was added to the assay plate and incubated at room temperature for 5 min.
# 6. The luminescence signal was measured using a ViewLux (PerkinElmer) multiplate reader with a 2 second exposure time per plate. Data for each compound were normalized as percent viability such that measurements for DMSO and the empty well controls in each plate were defined as 100% and 0%, respectively.
# Potency is the fitted concentration of half-maximal effect.
row,Structure (SMILES),Potency
1,CC(=O)[C@]1(O)Cc2c(O)c3c(c(O)c2[C@@H](O[C@H]2C[C@H](N)[C@@H](O)[C@H](C)O2)C1)C(=O)c1ccccc1C3=O,1.05 µM (active)
2,CC(C=CC1=C(C)CCCC1(C)C)=CC=CC(C)=CC(=O)O,inactive
3,CCC1=C(C)CN(C(=O)NCCc2ccc(S(=O)(=O)NC(=O)NC3CCC(C)CC3)cc2)C1=O (stereo not given),inactive
4,C=C(C)[C@@H]1CC[C@]2(C)CC[C@]3(C)[C@H](CC[C@@H]4[C@@]5(C)CC[C@H](O)C(C)(C)[C@H]5CC[C@]43C)[C@@H]12,inactive
5,CS(=O)(=O)CCNCc1ccc(-c2ccc3ncnc(Nc4ccc(OCc5cccc(F)c5)c(Cl)c4)c3c2)o1,23.5 µM (active)
6,CN(NC(=O)CC(=O)NN(C)C(=S)c1ccccc1)C(=S)c1ccccc1,0.0417 µM (active)
7,COC(=O)C[C@](O)(CCCC(C)(C)O)C(=O)O[C@@H]1C(OC)=C[C@]23CCCN2CCc2cc4c(cc2[C@H]13)OCO4,inactive
8,Cc1nnc(C(=O)NC(C)(C)c2nc(C(=O)NCc3ccc(F)cc3)c(O)c(=O)n2C)o1,inactive
9,CS(=O)(=O)N(Cc1ccco1)CC(O)Cn1c2ccccc2c2ccccc21 (stereo not given),5.9 µM (active)
10,C=CC(=O)Nc1ccc2ncnc(Nc3ccc(OCc4cccc(F)c4)c(Cl)c3)c2c1,8.33 µM (active)
11,CC1(C)CCC(CN2CCN(c3ccc(C(=O)NS(=O)(=O)c4ccc(NCC5CCOCC5)c([N+](=O)[O-])c4)c(Oc4cnc5[nH]ccc5c4)c3)CC2)=C(c2ccc(Cl)cc2)C1,0.0264 µM (active)
12,CNC(=O)c1ccc(C)c(-n2c(C)cc(OCc3ccc(F)cc3F)c(Br)c2=O)c1,inactive
13,COC(=O)N1CCN(Cc2cccc(NC(=O)Nc3ccc(C)nc3)c2F)CC1,inactive
14,CCn1cc(C(=O)O)c(=O)c2cc(F)c(N3CCNC(C)C3)c(F)c21 (stereo not given),inactive
15,Cc1noc(NS(=O)(=O)c2ccc(N)cc2)c1C,inactive
16,COC(=O)Nc1cc(Nc2cc(NC3CC3)c3ncc(C#N)n3n2)c(Cl)c(N2CCN(C)CC2)c1,2.34 µM (active)
17,CCOc1ccccc1N=Nc1c(C)[nH]n(-c2nc(-c3ccccc3)cs2)c1=O,7.43 µM (active)
18,O=C1c2c(O)cc(O)cc2OC(c2ccc(O)c(O)c2)C1O (stereo not given),inactive
19,O=C(c1ccc(Nc2nccc(-c3cc4ccccc4s3)n2)cc1)N1CCC(N2CCCC2)CC1,9.35 µM (active)
20,CNC(=O)c1ccc(N2C(=S)N(c3ccc(C#N)c(C(F)(F)F)c3)C(=O)C2(C)C)cc1F,inactive

row,Structure (SMILES),Potency
1,CCN1CCN(c2ccc(Nc3cc(N(C)C(=O)Nc4c(Cl)c(OC)cc(OC)c4Cl)ncn3)cc2)CC1,2.64 µM (active)
2,COc1ccc(C=Cc2cc(OC)c(OC)c(OC)c2)cc1O,inactive
3,O=C(NC1CCNCC1)c1[nH]ncc1NC(=O)c1c(Cl)cccc1Cl,1.32 µM (active)
4,CC(N[C@H]1CCCC[C@H]1NC(=O)c1ccc(Cl)cc1)c1cccc2ccccc12 (stereo not given in full),inactive
5,CC(=O)ON=C1C(c2c(O)[nH]c3cc(Br)ccc23)=Nc2ccccc21,0.935 µM (active)
6,COc1cc(C=CC(=O)CC(=O)C=Cc2ccc(O)c(OC)c2)ccc1O,21.5 µM (active)
7,Cc1cnc(Nc2ccc(CN3CCOCC3)cc2)nc1Nc1cccc(S(=O)(=O)NC(C)(C)C)c1,0.166 µM (active)
8,CC(C)NCC(O)COc1ccc(CCOCC2CC2)cc1 (stereo not given),inactive
9,O=P(O)(O)C(O)(Cn1ccnc1)P(=O)(O)O,inactive
10,CC1=C[C@@H]2[C@@H]([C@@H](O)C[C@@]3(C)[C@H]2C[C@@H](C)[C@]3(O)C(=O)CO)[C@@]2(C)Cc3cnn(-c4ccccc4)c3C=C12,0.0526 µM (active)
11,CC[C@@]1(O)C(=O)OCc2c1cc1n(c2=O)Cc2cc3c(CN(C)C)c(O)ccc3nc2-1,0.105 µM (active)
12,CN1C[C@H]2c3ccccc3Oc3ccc(Cl)cc3[C@@H]2C1,23.5 µM (active)
13,O=C(CCCN1CCC(O)(c2ccc(Cl)cc2)CC1)c1ccc(F)cc1,inactive
14,O=C(OCC#CCSc1nnc(-c2cccc3ccccc23)o1)c1cc2ccccc2s1,inactive
15,O=C(Nc1ccc(F)c(C(F)(F)F)c1)Nc1nnc(-c2ccncc2)s1,inactive
16,O=C(C=Cc1ccc(O)cc1)c1ccc(O)cc1O,18.7 µM (active)
17,Cc1[nH]c(=O)c(C#N)cc1-c1ccc2nccn2c1,inactive
18,CCCOc1ccc2nc(NC(=O)OC)[nH]c2c1,0.0209 µM (active)
19,COc1cccc2c1C(=O)c1c(O)c3c(c(O)c1C2=O)C[C@@](O)(C(C)=O)C[C@H]3O[C@H]1C[C@H](N)[C@H](O)[C@H](C)O1,0.0833 µM (active)
20,O=c1ccn([C@@H]2O[C@H](CO)[C@H](O)[C@H]2O)c(=O)[nH]1,inactive
